# Sampled rows, rich in hits. Any-hit rate of the full collection: about 3.1%.
# PMP22 txn: PMP22 gene transcription modulation; S16 Pmp22-F2sN Schwann cells, FLuc/NLuc coincidence luminescence, 24 h; AID 1508649; Potency, µM (series often up to 57.5 µM), actives largely listed as inhibitors; 43,000 tested, 2% active; active = clear falling dose curves in both reporters; inconclusive = both reporters move, but less clearly or upward; inactive = either reporter flat; the % is the NLuc reporter signal
#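 S16 Schwann cells carrying FLuc/NLuc coincidence reporter in the Pmp22 3' UTR treated with compound 24 h at 37C; FLuc then NLuc luminescence read sequentially by dual-luciferase reagents.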
# pS6 MEF inh: reduces mTORC1 signaling in Tsc2 and p53 null MEF cells; Tsc2-/- p53-/- MEF, phospho-rpS6 immunofluorescence/PI, 24 h; 44,000 tested, 0.78% active; Potency, µM (top dose mostly 38.3 µM), usual class: inhibitors; note: nearly all actives have a fitted effect of over 50% in size
#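 Readout is phospho-S6 Alexa 488 signal normalized to PI per well, reported as % active cells with thresholds set from rapamycin (7.5 nM) and DMSO controls. Cells: Tsc2-/-, p53-/- MEFs, 24 hrs compound at 37 C; PI cell number serves as viability.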
# S16 viability: cytotoxicity in S16 Pmp22-F2sN Schwann cells | Potency, µM (series often up to 57.5 µM), hits mostly cytotoxic | 43,000 tested, 0.48% active | S16 Pmp22-F2sN Schwann cells viability, CellTiter-Glo, 24 h; note: nearly all actives have a fitted effect of over 65% in size
#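 Viability was measured by CellTiter-Glo luminescence (15 min, room temperature). This followed 24 h at 37 °C of compound exposure (23 nL pin transfer) in S16 Pmp22-F2sN Schwann cells, 500-1,000 per well.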
# SKOV3 invasion: ovarian cancer metastasis inhibition, 3D TME model | SKOV3ip1-GFP adhesion/invasion on 3D omental model, fluorescence | Potency, µM (series often up to 45.8 µM), usual class: inhibitors | 46,000 tested, 0.1% active | AID 1963576; note: nearly all actives have a fitted effect of over 65% in size
#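 qHTS, 4-pt dose (0.36-46 umol/L); SKOV3ip1-GFP, 1,200 cells/well, no FBS; primary omental fibroblast/mesothelial co-culture 48 h pre-grown; 2 h RT + 16 h 37 C; PBS wash, 4% PFA; GFP count 488/509 nm.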
# p53null 39C kill: p53 null cell cytotoxicity, nonpermissive temperature | H1299 p53-null (neo) cells, 39C, ATPlite viability, 24 h | Potency, µM (series often up to 46.1 µM), most hits filed as cytotoxic | 55,000 tested, 0.97% active; note: nearly all actives have a fitted effect of over 50% in size
#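 Temperature-shift cytotoxicity format: compound titrations on p53-null or A138V-expressing H1299 cells held 24 hr at 39C, cell ATP then measured, AC50 from Hill model.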
# p53null 32C kill: selectivity test: cytotoxicity in p53 null cells, permissive temperature. H1299-neo p53 null cells, ATP luminescence, 24 h, 32C. 55,000 tested, 0.62% active. AID 903. Potency, µM (series often up to 46.1 µM), hits mostly cytotoxic; note: nearly all actives have a fitted effect of over 55% in size
#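 ATP-content luminescence in p53-null H1299-neo cells after 24 h compound exposure (up to 46 uM) at 32C permissive temperature; 0% and 100% killing set by DMSO and 100 uM tamoxifen; Hill-equation AC50.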
# Numbers stand for hits; . = inactive; ? = inconclusive; / = not tested or not shown; [ ] = another dose, or the depositor's remark. Unless noted, calls come from the whole dose curve; as a rule, active = well fitted curve in the direction sought with a large enough effect; inconclusive = small, poorly fitted or top-dose-only effect, or another doubt; inactive = no such curve, though single readings can be large; an effect the other way counts as inactive or inconclusive.
SMILES,PMP22 txn,pS6 MEF inh,S16 viability,SKOV3 invasion,p53null 39C kill,p53null 32C kill
CCN1CCOC(=O)C1CC(=O)Nc1ccc(C)c(Cl)c1 (stereo unspecified),?,?,?,.,/,/
CC[C@H](Nc1ncnc2nc[nH]c12)c1nc2cccc(F)c2c(=O)n1-c1ccccc1,/,/,/,.,/,/
CC(C)c1ccc(C(=O)CC2(O)C(=O)N(CCc3ccccc3)c3ccc(Cl)cc32)cc1 (stereo unspecified),?,.,.,.,12.6µM,.
Cc1ccc(C(N)=O)cc1Nc1nccc(-c2cn(C(C)C)c3cnccc23)n1,/,/,/,.,/,/
COc1ccc(S(=O)(=O)Nc2cccc(-c3ccc(N4CCCCC4)nn3)c2)cc1F,/,.,/,.,20µM,12.6µM
N#C[C@H]1C[C@H]2C[C@@H]2N1C(=O)[C@@H](N)C12CC3CC(CC(O)(C3)C1)C2,/,/,/,.,/,/
CCCCNC(=O)c1cc(-c2ccc(OC)cc2)nc2n[nH]c(-c3cccc([N+](=O)[O-])c3)c12,?,.,16µM,.,.,.
COc1ccc(C=CC(=O)Nc2ccccc2C(=O)O)cc1OC,/,/,/,.,/,/
O=C(/C=C/Nc1ccccc1C(=O)O)c1cccs1,/,/,/,/,/,35µM
CN(C(=O)c1ccc(F)cc1C(F)(F)F)C1CCN(c2nnc(-c3ccnn3C)c3ccccc23)CC1,/,/,/,.,/,/
CCOC(=O)c1ccc(-c2ccc(/C=C(\C#N)c3nc4ccc(C)cc4[nH]3)o2)cc1,.,.,?,3.2µM,6.3µM,?
CC1CCCN(C(=O)CSc2c3c(nc4cc(Cl)ccc24)CCCC3)C1 (stereo unspecified),?,?,.,.,16µM,.
CCS(=O)(=O)c1ncc(Cl)c(C(=O)N(Cc2ccccc2)Cc2ccco2)n1,3.18µM,3.29µM,3.55µM,.,?,?
CCOc1ccc(C2CC(=O)c3c([nH]c(C(=O)OCCOc4ccccc4)c3C)C2)cc1 (stereo unspecified),?,.,28µM,.,?,.
COc1ccccc1N1CCN(Cc2cc(COC(C)C)c3cccnc3c2O)CC1,3.5µM,5.85µM,7.08µM,?,1.58µM,15.8µM
CC(C)COc1ccc(C(=O)Nc2onc3c2CCCC3)cc1,.,.,?,.,12.6µM,?
C[C@@H]1CCO[C@H]2Cn3cc(C(=O)NCc4ccc(F)cc4F)c(=O)c(O)c3C(=O)N12,/,/,/,.,/,/
CC(=O)N1CCCc2cc(S(=O)(=O)N3CCCC(C(=O)N4CCN(c5ccccc5F)CC4)C3)ccc21 (stereo unspecified),?,.,10µM,.,.,.
CC1=C(c2ccc(Cl)cc2)S(=O)(=O)NC1=NCc1ccc(C)cc1,.,.,.,.,.,.
CCN1CCOC(=O)C1CC(=O)Nc1cc(C)cc(C)c1 (stereo unspecified),?,10µM,?,.,/,/
O=C(CN1C(=O)C2(OCCO2)c2ccccc21)c1ccc(Cl)cc1,/,/,/,/,.,.
Cc1nn(CC(=O)NC2CCC(C)CC2)c(=O)c2c1sc1ccccc12 (stereo unspecified),?,.,.,.,.,.
Cc1cc(C)cc(NC(=O)c2nnn(Cc3cccc(Br)c3)c2N)c1,?,.,.,.,.,.
COc1cccc(-n2c(SCC(=O)Nc3cccc(Cl)c3)nc3c(oc4ccccc43)c2=O)c1,.,.,.,.,.,.
C[C@@H](O[C@H]1OCCN(Cc2n[nH]c(=O)[nH]2)[C@@H]1c1ccc(F)cc1)c1cc(C(F)(F)F)cc(C(F)(F)F)c1,/,/,/,.,/,/
SMILES,PMP22 txn,pS6 MEF inh,S16 viability,SKOV3 invasion,p53null 39C kill,p53null 32C kill
Cc1cc(S(=O)(=O)NCC(c2ccco2)S(=O)(=O)c2cccs2)ccc1F (stereo unspecified),8.97µM,.,10µM,.,.,.
CCC(=O)O[C@]1(C(=O)CO)CC[C@H]2[C@@H]3CCC4=CC(=O)CC[C@]4(C)[C@@H]3CC[C@@]21C,/,/,/,.,/,/
CCc1ccc(C2=CC(c3cccc(C)c3)n3c(nc4ccccc43)N2)cc1 (stereo unspecified),?,.,?,.,10µM,10µM
O=C(O)C[C@H](O)C[C@H](O)C=Cc1c(C2CC2)nc2ccccc2c1-c1ccc(F)cc1,/,/,/,.,/,/
Cc1ccc(C2=CC(c3ccccc3F)n3c(nc4ccccc43)N2)cc1C (stereo unspecified),?,.,?,.,?,12.6µM
Cc1ccc(C(=O)Nc2ccccc2C(=O)O)cc1S(=O)(=O)N1CCCCCC1,.,.,.,.,10µM,5µM
COc1ccc(-c2nnc(SC(C)C(=O)O)o2)cc1 (stereo unspecified),.,.,.,.,16µM,?
Cc1ccc(S(=O)(=O)Nc2cccc(-c3ccc(N4CCC(C)CC4)nn3)c2)s1,/,?,/,.,16µM,13µM
O=C(NC1CCCCC1)c1ccc(S(=O)(=O)N2CCCC2)cc1,/,/,/,/,.,.
C/C(=N\Nc1nc2ccccc2[nH]1)c1cc2ccccc2o1,/,/,/,/,?,10µM
COc1ccc(S(=O)Cc2ccc(C(=O)N3CCN(c4cccc(C)c4C)CC3)o2)cc1 (stereo unspecified),?,.,?,.,.,.
COc1ccc(CNC(=O)c2cc(-c3ccc(OC)c(OC)c3)nc3n[nH]c(-c4ccc(C)cc4)c23)cc1,?,15µM,.,?,.,.
CCN1CCN(C(=O)Cn2ncc3c4ccccc4n(Cc4c(C)cc(C)cc4C)c3c2=O)CC1,?,16µM,?,?,?,.
OCCCn1c(-c2ccc(F)cc2)csc1=Nc1ccc(F)cc1,?,.,?,.,.,.[9.22 µM]
CC(C)(OCc1nn(Cc2ccccc2)c2ccccc12)C(=O)O,/,/,/,.,/,/
CCN(CC)C(=O)CSc1nc(-c2ccc(C)cc2)nc2c1Cc1c(CO)cnc(C)c1O2,?,.,10µM,.,.,.
CCOc1ccc(NC(=O)Cn2c(=O)n(CCCCCC(=O)NCc3ccccc3)c(=O)c3sccc32)cc1,?,?,20µM,.,.,.
O=C(Nc1ccccc1C(F)(F)F)c1cc2ccccn2n1,/,.,/,.,10µM,7.94µM

# Assay outcomes: PubChem BioAssay, National Center for Advancing Translational Sciences (NCATS)
